This excerpt belongs to a sample that is enriched for hits.
ER stress death: protection against thapsigargin ER stress killing – CSM14.1 cells, ATP luminescence, primary screen; relative survival (cellular ATP), % at 15 µg/mL (by protocol); hit rate 0.33% among 48,000; CSM14.1 thapsigargin ER stress survival; AID 1010, 2008;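 active = survival measured by cellular ATP above 50% at 15 µg/ml in the first screen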;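 also: cell death triggered by about 15 µM thapsigargin; ATP read 24 h after thapsigargin was added; plate controls were thapsigargin with DMSO for no effect and DMSO without thapsigargin for full effect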
An asterisk follows results filed as active.

`Cc1ccc(OC(=O)c2ccc([N+](=O)[O-])cc2)c(/C=C2\Sc3ccccc3C2=O)c1` gave ER stress death 14.1.
For COc1ccc(C2CC(C(F)(F)F)n3ncc(C(=O)Nc4ccc(F)cc4F)c3N2)cc1OC (stereo not drawn) the results were ER stress death 3.3.
COc1ccc(-c2nc3ccccc3c(C(=O)Nc3ccc(C)cc3)c2C)cc1 was read as ER stress death 2.6.
Screening C(#Cc1ccccc1)CN1CCN(CC#Cc2ccccc2)CC1 returned ER stress death 5.2.
`Cc1c(-c2cccs2)nc2ccccc2c1C(=O)O` gave ER stress death -3.1.
COc1ccc(OCCCCNC(C)(C)C)cc1 was read as ER stress death -2.8.
For COc1ccc(C(=O)Nc2ccc(NC(=O)c3ccc(Br)cc3)cc2)cc1 the results were ER stress death 3.6.
COc1ccc(-c2nc(-c3cc(OC)c(OC)cc3OC)[nH]c2-c2ccc(OC)cc2)cc1 was read as ER stress death 116.5*.
`O=C1CC(c2ccccc2)CC2=C1C(c1ccc(Cl)c([N+](=O)[O-])c1)Nc1ccccc1N2` (stereo not drawn) gave ER stress death 99.6*.
`CC1(C)C(=O)N(Cc2ccccc2)c2ccccc2N1C(=O)c1ccc([N+](=O)[O-])cc1` gave ER stress death 4.1.
Screening Cc1ccc(S(=O)(=O)N2CCOCC2)cc1S(=O)(=O)N1CCOCC1 returned ER stress death 21.0.
Screening CNc1ccc2c(O)cc(S(=O)(=O)O)cc2c1 returned ER stress death 3.8.
Screening COc1ccc(NC(=O)CCN2C(=O)/C(=C\c3cccc(OC)c3)SC2=S)cc1 returned ER stress death 25.9.
For Cc1ccc(N(Cc2ccc(C(=O)N/N=C/c3ccc(OC4CSC4)cc3)cc2)S(C)(=O)=O)cc1C the results were ER stress death 43.4.
For O=C1CC(c2ccc(Cl)cc2)CC2=C1C(c1cc3c(cc1[N+](=O)[O-])OCO3)Nc1ccccc1N2 (stereo not drawn) the results were ER stress death 83.8*.
For Cc1cc(NC(=O)c2ccc(-c3ccc(Cl)cc3)o2)ccc1NC(=O)c1ccco1 the results were ER stress death 61.7*.
O=C(O)c1cc(-c2ccc(/C=C/c3cc(C(F)(F)F)[nH]c(=O)n3)o2)ccc1Cl was read as ER stress death -3.5.
COc1ccc(C(=O)N2c3ccccc3N(Cc3ccccc3)C(=O)C2(C)C)cc1 was read as ER stress death 110.2*.
COC(=O)c1ccccc1NC(=O)c1cc(I)ccc1Cl was read as ER stress death -2.2.
`COc1cc(NC(=O)c2ccc(-c3ccc(Cl)cc3)o2)ccc1NC(=O)c1ccco1` gave ER stress death -1.0.
Screening COc1ccccc1C(NC(=O)Cc1ccccc1)c1ccc2cccnc2c1O (stereo not drawn) returned ER stress death 13.3.
Screening N#CCCn1cc(/C=C2\N=C(c3ccccc3)OC2=O)c(-c2ccc(Cl)cc2)n1 returned ER stress death 4.1.
Screening O=C1c2ccccc2C(=O)N1CC#CCN1CCN(C(c2ccccc2)c2ccccc2)CC1 returned ER stress death 67.5*.
For COc1ccc(C(=O)Nc2nc(C34CC5CC(CC(C5)C3)C4)cs2)cc1 the results were ER stress death 8.5.

High-throughput results as filed in PubChem.
